Data on 46 molecules can be found in ChEMBL document CHEMBL3988442, “University of Dundee, Small-Polar-MMV Screening Library” (2021).

Experiment [1] has as its target T1, Aspartate--tRNA(Asp/Asn) ligase (Mycobacterium tuberculosis (strain ATCC 25618 / H37Rv)) (UniProt P9WFW3). Further: in the data most compounds retested in dose-response had high values.
T1 sequence (whole entry): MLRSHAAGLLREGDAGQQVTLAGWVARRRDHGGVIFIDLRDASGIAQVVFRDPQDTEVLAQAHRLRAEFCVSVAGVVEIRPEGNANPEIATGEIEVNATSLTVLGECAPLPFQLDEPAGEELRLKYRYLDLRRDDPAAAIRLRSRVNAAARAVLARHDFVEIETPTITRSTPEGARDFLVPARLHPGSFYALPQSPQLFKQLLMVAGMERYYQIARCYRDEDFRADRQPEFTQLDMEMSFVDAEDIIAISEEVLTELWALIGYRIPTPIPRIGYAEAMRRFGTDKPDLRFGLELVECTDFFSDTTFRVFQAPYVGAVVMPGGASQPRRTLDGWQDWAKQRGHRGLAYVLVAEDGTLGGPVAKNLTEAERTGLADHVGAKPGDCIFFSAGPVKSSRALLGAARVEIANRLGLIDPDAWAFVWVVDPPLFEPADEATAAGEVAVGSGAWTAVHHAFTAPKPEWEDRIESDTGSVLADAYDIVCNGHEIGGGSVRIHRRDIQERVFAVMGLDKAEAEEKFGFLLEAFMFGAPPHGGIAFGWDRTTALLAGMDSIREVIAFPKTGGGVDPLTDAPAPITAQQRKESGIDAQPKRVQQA
Briefly: Assay for Asp RNA synthetase-1 from Mycobacterium tuberculosis. Set-up: scale not given: direction of the effect not stated beside the values. Format: functional. Conditions: 30 µM.

The target in experiment [2] is Shiga toxin 2 (Escherichia coli O157:H7) (UniProt P09385+P09386). Briefly: E. coli 0.157:H7 Shiga Toxin SOP - stx2 screening assay. The class given is functional. Set-up: scale not given: direction of the effect not stated beside the values. Conditions: 30 µM.

In the case of `Cc1nc(C)c(C(=O)NCCNC(=O)c2ccc(F)cc2F)s1`, the Percent Effect in experiment [1] is -2.04%; in experiment [2], -16%.
Consider `COc1cc(CNCc2c(C(C)C)nn(C)c2N(C)C)ccn1`, for which the results for the Percent Effect in experiment [1] and in experiment [2] were 0.522% and 22.2%, respectively.
On to `Cc1cc(CN2CCN(C(=O)NCc3nc(C)cs3)CC2)on1`, for which the figures for the Percent Effect in experiment [1] and in experiment [2] were 2.33% and 27.5%, respectively.
For the molecule `Cc1cc(CN2Cc3ccccc3CC2c2nnc(C)o2)on1` (configuration not stated), the Percent Effect is -0.894% in experiment [1] and 8.24% in experiment [2].
For `COc1ccc(NC(=O)NC(C)c2nc[nH]n2)cc1` (configuration not stated), the Percent Effect was -1.71% in experiment [1] and 5.29% in experiment [2].
`Cn1cc(CN2CCc3onc(COc4cccnc4)c3C2)cn1`: the results for the Percent Effect in experiment [1] and in experiment [2] were -6.13% and -65.9%, respectively.
Take `CCOCCCn1c(NC(=O)c2ccc(C)nc2)nc2ccccc21`: the Percent Effect in experiment [1] is -3.79%; in experiment [2] it was 14.9%.
The corresponding values for `c1cnc(N2CCCC(NCc3cccc4c3OCCO4)C2)nc1` (configuration not stated) are -1.35% and 4.24%.
On to `CN(CC(=O)Nc1ccc(Br)cn1)C(=O)Cc1ccc(O)cc1`, for which the Percent Effect is -5.92% in experiment [1] and 17.8% in experiment [2].
For `CCc1cnc(CN(C(C)=O)C2CCN(CCc3cccs3)C2)o1` (configuration not stated), the Percent Effect in experiment [1] is -1.49%; in experiment [2], 21.4%.
For the molecule `CC(C)c1cc(NCC(O)CO)n2nccc2n1` (configuration not stated), the Percent Effect in experiment [1] is -1.68%; in experiment [2], -0.898%.
Turning to `O=C(NCc1ccc(-n2cncn2)nc1)c1ccc2c(c1)CCO2`, the Percent Effect in experiment [1] was -1.77%; in experiment [2], 12.9%.
Regarding `CN1CCN(C(=O)c2cncc(CC3CCCN(C)C3)c2)CC1` (configuration not stated), the values for the Percent Effect in experiment [1] and in experiment [2] were -1.68% and -19.2%, respectively.
Take `c1cnc2c(c1)cc([C@H]1CCCO1)n2CCN1CCOCC1`: the Percent Effect in experiment [1] was determined as 7.52%; in experiment [2], 12.7%.
Take `NC(=O)C1CCN(c2nc3nccc(-c4ccccn4)c3c(=O)[nH]2)CC1`: the figures for the Percent Effect in experiment [1] and in experiment [2] were 1.02% and 2.69%, respectively.
On the same counts, the results for `COc1cc(C)nc(N2CCN(C(=O)CCc3cscn3)CC2)n1` are -2.13% and -10.1%.
As for `O=c1[nH]c(CN(Cc2ccco2)C2CCCC2)nc2ccccc12`, the Percent Effect in experiment [1] was -3.64%; in experiment [2], -24.3%.
On to `CN(C)CCN1C[C@@H]2CN(C(=O)c3ccsc3)C[C@@H]2C1=O`, for which the Percent Effect in experiment [1] is -4.34%; in experiment [2], -40.9%.
The corresponding values for `COc1ncc(NC(=O)Nc2cc(C)ccc2OC)cn1` are 1.65% and -28.6%.
With `Cc1[nH]c(=O)[nH]c(=O)c1CN1CCCC(CCc2ccccc2)C1` (configuration not stated), the Percent Effect is -0.814% in experiment [1] and -2.29% in experiment [2].
For `Cc1noc(C2CCC3(CCN(C(=O)C4=CCCCC4)CC3)O2)n1` (configuration not stated), the Percent Effect in experiment [1] is -2.98%; in experiment [2], 7.42%.
Turning to `CCCc1noc(CN2CCCC2c2ccsc2)n1` (configuration not stated), the Percent Effect in experiment [1] was -3.91%; in experiment [2], 0.761%.
Take `CCOc1ccccc1C(CC(=O)Nc1ccc(C)cn1)NC(C)=O` (configuration not stated): the results for the Percent Effect in experiment [1] and in experiment [2] were -0.122% and 14.7%, respectively.
On the same counts, the results for `O=C(Cc1ccsc1)N1CCCC(c2n[nH]c3nccnc23)C1` (configuration not stated) are -5.85% and 6.36%.
Regarding `COc1ccc(CNCc2ccnc(N3CCOCC3)c2)cc1OC`, the Percent Effect in experiment [1] is -2.66%; in experiment [2], -52.5%.
Take `COc1ccnc(N2CCN(C(=O)CN3CCCC3=O)CC2)n1`: the Percent Effect was -1.88% in experiment [1] and 13.5% in experiment [2].
Consider `CCc1cnc(CN(C)C2CCN(CCc3ccccn3)C2)o1` (configuration not stated), for which the Percent Effect was 0.0557% in experiment [1] and -7.08% in experiment [2].
Consider `CCN(CC)Cc1ccc(C(=O)N2CCN(CC(C)O)CC2)cc1` (configuration not stated), for which the Percent Effect in experiment [1] came out at 0.607%; in experiment [2], 8.97%.
Turning to `Cc1ccc(CN2CC(C(=O)N3CCCC3)C3(CCOCC3)C2)s1` (configuration not stated), the Percent Effect was 10.8% in experiment [1] and -7.63% in experiment [2].
For the molecule `CN1CCCN(C(=O)c2ccc3c(c2)nc(N2CCOCC2)n3C)CC1`, the Percent Effect is -3.09% in experiment [1] and -5.95% in experiment [2].
`COc1ccc(S(N)(=O)=O)cc1C(=O)N(C)Cc1cc(C)on1`: the Percent Effect in experiment [1] is -2.1%; in experiment [2], -47%.
For `Cc1nc(C)n(C2CCCN(C(=O)c3csc(C(C)C)n3)C2)n1` (configuration not stated), the Percent Effect in experiment [1] was found to be 7.62%; in experiment [2], 4.53%.
Consider `COc1cc(C(C)=O)ccc1OCC(=O)N(C)Cc1cnn(C)c1`, for which the Percent Effect in experiment [1] was -4.92%; in experiment [2], 0.928%.
On the same counts, the results for `COc1ccccc1CC(=O)N1CC[C@@]2(CCCO2)[C@@H](OC)C1` are 4.54% and 52.7%.
For the molecule `Cn1cnc(S(=O)(=O)NCCCN2CCCCCC2)c1Cl`, the Percent Effect in experiment [1] was 1.4%; in experiment [2], 18.1%.
The corresponding values for `O=C(c1cc(Cl)c2c(c1)OCO2)N1CCCC(n2ccnc2)C1` (configuration not stated) are -1.93% and 4.72%.
In the case of `CCC(C)(C)NC(=O)C1CC(=O)N(CC2CC2)C1` (configuration not stated), the Percent Effect in experiment [1] is 5.42%; in experiment [2], 28.9%.
As to `O=C(c1cccc(F)c1)N1CCOC(c2nc(-c3ncccn3)no2)C1` (configuration not stated), the Percent Effect in experiment [1] is -5.54%; in experiment [2], 3.39%.
The corresponding values for `CC(=O)N1CCCC1c1csc(Nc2cnccn2)n1` (configuration not stated) are 3.49% and 29.9%.
Regarding `Cc1cc(N2CCC(N(C)C(=O)Nc3ccccc3)CC2)nc(C)n1`, the figures for the Percent Effect in experiment [1] and in experiment [2] were 7.13% and -20.7%, respectively.
With `O=C(O)c1cc(S(=O)(=O)Nc2ccc(Cl)cc2)cc2c1OCCO2`, the Percent Effect in experiment [1] was 0.0437%; in experiment [2], -7.1%.
`COC(=O)C1CCN(c2cncc(-n3nc(C)cc3C)n2)CC1`: the Percent Effect in experiment [1] was 8.26%; in experiment [2], -51.5%.
Take `CN(C)CCN1CCCC12CCN(C(=O)c1cccn1C)CC2`: the Percent Effect in experiment [1] was -5.96%; in experiment [2], -0.241%.
As for `CCn1c(CN(C)C)nnc1C1CCN(Cc2cccc(OC)c2)CC1`, the Percent Effect in experiment [1] was 0.565%; in experiment [2], -66.9%.
In the case of `COc1ccc2cc(C(=O)N3CCCCC3CC(N)=O)[nH]c2c1` (configuration not stated), the Percent Effect is -1.12% in experiment [1] and 4.87% in experiment [2].
On the same counts, the results for `Cc1nc(Cn2nc(C3CCNCC3)n(Cc3ccccc3)c2=O)no1` are -2.53% and -3.49%.
